Among the data in PubChem BioAssay (EPA / NIEHS) are outcome and AC50 values, retold here.

Records with an inconclusive call do not appear. Active and inactive are the calls of the source. Rule for the calls, unless noted: active = hit-call score of the fitted dose curve at least 0.9, where 1 is the maximum; inconclusive = response in the unintended direction; inactive = score below 0.9.

A short description of assay [1]: Tanguay_ZF_120hpf_SWIM_legacy: (Legacy) Oregon State University Tanguay Lab 120 Hour Post-fertilization zebrafish Assay for Swim Bladder Malformation (AID 2283654).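 Note: swim bladder malformation in each larva scored yes or no under brightfield.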 Summed up: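 Dechorionated wild-type Tropical 5D zebrafish embryos, one per well from 6 hpf, were statically exposed at 28C until 120 hpf in 0.64% DMSO. Swim bladder malformation scored as present/absent by brightfield microscopy; not scored in dead larvae.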

The nature of assay [2]: Tanguay_ZF_120hpf_TRUN_legacy: (Legacy) Oregon State University Tanguay Lab 120 Hour Post-fertilization zebrafish Assay for Truncated Body (AID 2283655). The method, boiled down: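 Dechorionated Tropical 5D wild-type embryos placed singly from 6 hpf and statically exposed to 120 hpf at 28C, final DMSO 0.64%. Truncated body scored as present/absent by brightfield; not scored in dead embryos.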

Assay [3] can be described thus: Tanguay_ZF_120hpf_NC_legacy: (Legacy) Oregon State University Tanguay Lab 120 Hour Post-fertilization zebrafish Assay for Notochord and Tail Malformation (AID 2283656). The method, boiled down: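 Dechorionated 5D zebrafish, 1/well from 6 hpf; static exposure to 120 hpf, 28C, sealed, dark; final DMSO 0.64% v/v. NC scored binary (present/absent); dead embryos not scored. Fit vs DMSO baseline, gain direction.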

A short description of assay [4]: CCTE_Simmons_CellTiterGLO_HEK293T: Viability Assessment in CCTE's Assays for Thyroperoxidase (TPO) Inhibition, Simmons Lab (AID 2283665).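 For AC50: cells exposed to compound for 24 h before readout; actives reduce ATP signal below DMSO vehicle meaning cytotoxicity.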 The method, boiled down: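 Cytotoxicity counter-screen: human HEK293T cells in low-serum (1% FBS) medium receive test chemical, 5 nM to 87.5 uM final, for 24 h; ATP is quantified by luciferase luminescence.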
(In general: In ATP-based viability assays light output follows the ATP content of the culture.)

The nature of assay [5]: Tanguay_ZF_120hpf_TR_legacy: (Legacy) Oregon State University Tanguay Lab 120 Hour Post-fertilization zebrafish Assay for Touch Response (AID 2283667). Summed up:
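Tropical 5D wild-type zebrafish embryos statically exposed to 120 hpf at 28°C, sealed and dark-covered, 0.64% DMSO final; touch response scored as present/absent by brightfield microscopy at 120 hpf. Trimethyltin chloride 5 uM positive control; dead embryos not scored.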

Assay [6] can be described thus: STM_H9_OrnithineISnorm_perc: Stemina devTOX quickPredict H9 human embryonic stem cell (hESC)-based Assay for Ornithine (ORN) Metabolite Biomarker, Normalized (AID 2283712; active = hit-call score of the fitted dose curve at least 0.9, where 1 is the maximum; inactive = score below 0.9;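 note: ornithine released into spent medium during last day measured by mass spectrometry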). Summed up: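 Cells: undifferentiated H9 hESC. Dosing: 72 h, media replaced every 24 h. Sample: final 24-h conditioned media, 40% acetonitrile. Read: UPLC-HRMS ornithine area vs 13C standard, % DMSO control.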

Assay [7] in a line: STM_H9_CystineISnorm_perc: Stemina devTOX quickPredict H9 human embryonic stem cell (hESC)-based Assay for Cystine (CYSS) Metabolite Biomarker, Normalized (AID 2283713; active = hit-call score of the fitted dose curve at least 0.9, where 1 is the maximum; inactive = score below 0.9). The method, boiled down:
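Secreted cystine was measured by UPLC-HRMS in H9 hESC medium after 72h compound exposure with 24-hourly replenishment. Values are standard-normalized areas relative to 0.1% DMSO.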

A short description of assay [8]: STM_H9_OrnCyssISnorm_ratio: Stemina devTOX quickPredict H9 human embryonic stem cell (hESC)-based Assay for Ornithine (ORN):Cystine (CYSS) Ratio (AID 2283714). Summed up:
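Undifferentiated H9 hESCs exposed 72 h, media and compound replaced every 24 h; final 24-h conditioned media deproteinized and analysed by UPLC-HRMS against C13 spike-ins. Value is the internal-standard-normalized ORN/CYSS ratio versus 0.1% DMSO.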

The nature of assay [9]: ArunA_CellTiter_hNC: Viability Assessment in the ArunA Biomedical's Oris Neural Crest (hNC) Cell Migration Assay (AID 2283752). The method, boiled down: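 Viability of embryonic neural crest stem cells from the H9 line is scored 72 h after dosing, with DMSO as negative control and baseline. A drop in CellTiter Aqueous One signal indicates cytotoxicity.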
Assay [10] can be described thus: ArunA_CellTiter_hNP: Viability Assessment in the ArunA Biomedical's Oris Neural Crest (hNC) Cell Migration Assay (AID 2283753). Summed up: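 H9-derived hNP1 neuroprogenitors, 60,000/well on Matrigel, cultured 16 h, then 72 h chemical exposure in test medium. Cell titer via CellTiter Aqueous One; positive-direction fit vs DMSO.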
A short description of assay [11]: ArunA_Migration_hNP: ArunA Biomedical's Oris Neuroprogenitor (hNP) Cell Migration Assay (AID 2283754). Summed up:
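Human H9-derived hNP1 neuroprogenitors on Matrigel with LIF/bFGF, plated around seeding stoppers for 16 h at 37C; stoppers removed at start of 72 h chemical exposure. Calcein-AM staining, fluorescence 494/517 nm in detection zone; loss-of-signal vs DMSO; cytochalasin D control.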

The nature of assay [12]: ArunA_Migration_hNC: ArunA Biomedical's Oris Neural Crest (hNC) Cell Migration Assay (AID 2283755). Summed up: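 Human H9-derived neural crest stem cells, 60,000/well on Matrigel, 16 h at 37C, then 72 h chemical exposure after seeding-stopper removal. Migration into detection zone read as calcein-AM fluorescence (ex494/em517), relative to DMSO.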
A short description of assay [13]: ArunA_NOG_NucleusCount: ArunA Biomedical's Neurite Outgrowth (NOG) Assay for Nucleus Count (AID 2283756). Summed up: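 Human H9-derived differentiated neurons were exposed for 48 h right after seeding. Hoechst-stained nuclei gated by size and intensity were counted by automated high-content imaging as viable neurons. Loss of signal vs DMSO.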
The test system of assay [14] is Thyroperoxidase (TPO), gene 445522. Put plainly: CCTE_Simmons_GUA_TPO: CCTE's Guaiacol Assay for Thyroperoxidase (TPO) Inhibition, Simmons Lab (AID 2283750). Summed up:
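Porcine thyroid microsomes (25 ug) in 200mM potassium phosphate, preincubated 30 s at 37C with compound (8 concentrations, 5 nM–87.5 uM) and 35mM guaiacol; 1mM H2O2 starts reaction. Absorbance change at 450nm over first 80 s; loss of signal versus DMSO, three replicates.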

Read-out in assay [15]: solute carrier (SLC10A1), SLC10A1 (gene 6554)
Put plainly: LTEA_HepaRG_SLC10A1: Life Technologies and Expression Analysis (LTEA) Assay for solute carrier (SLC10A1) using HepaRG (AID 2283657; active = hit-call score of the fitted dose curve at least 0.9, where 1 is the maximum; inactive = score below 0.9). As to conditions: mRNA level, 48 h; actives raise or lower the signal. Summed up:
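HepaRG cells (single lot) exposed 48 h in serum-free induction medium, 8-point half-log series from 100 uM top in 0.5% DMSO, duplicate. SLC10A1 mRNA by qRT-PCR normalised to ACTB, GAPDH, POLR2A; bidirectional fit versus DMSO.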

Read-out in assay [16]: matrix metalloproteinase-1 (MMP1), MMP1 (gene 4312)
Put plainly: LTEA_HepaRG_MMP1: Life Technologies and Expression Analysis (LTEA) Assay for matrix metalloproteinase-1 (MMP1) using HepaRG (AID 2283658; active = hit-call score of the fitted dose curve at least 0.9, where 1 is the maximum; inactive = score below 0.9). As to conditions: mRNA level, 48 h; actives raise or lower the signal. Summed up:
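Differentiated human HepaRG cells, 48 h post-plating in serum-free induction medium, were exposed 48 h to eight half-log concentrations topping at 100 uM in 0.5% DMSO, duplicate. MMP1 mRNA measured by Fluidigm TaqMan qRT-PCR, normalized to ACTB, GAPDH, POLR2A; bidirectional fits versus DMSO.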

Read-out in assay [17]: Cytochrome P450 (CYP24A1_1), CYP24A1 (gene 1591)
The assay is described as follows: LTEA_HepaRG_CYP24A1_1: Life Technologies and Expression Analysis (LTEA) Assay for Cytochrome P450 (CYP24A1_1) using HepaRG (AID 2283671; active = hit-call score of the fitted dose curve at least 0.9, where 1 is the maximum; inactive = score below 0.9). As to conditions: mRNA level, 48 h; actives raise or lower the signal. Summed up:
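Differentiated human HepaRG cells in serum-free induction medium, exposed 48 h in duplicate to eight half-log concentrations from 100 uM top, 0.5% DMSO. Transcript measured by TaqMan qRT-PCR, normalised to ACTB, GAPDH, POLR2A; bidirectional fitting versus DMSO.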

Assay [18] is described as follows: CCTE_Padilla_ZF_144hpf_TERATOSCORE: (Legacy) CCTE's 144 Hour Post-fertilization zebrafish Assay Teratoscore, Padilla Lab (AID 2283679; active = hit-call score of the fitted dose curve at least 0.9, where 1 is the maximum; inactive = score below 0.9;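 for AC50: zebrafish embryos with chorions exposed by immersion from 6-8 hpf to 5 dpf with daily renewal; teratogenicity score from eye scoring of death hatching and malformations at 144 hpf; higher score means more developmental defects relative to DMSO baseline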). The method, boiled down: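 Larvae scored by eye at 144 hpf for death, hatching and malformations after a day in clean Hanks'. Before that, daily-renewed exposure at 80 uM (0.4% DMSO, 26C) from roughly 6-8 hpf through 5 dpf, 4 embryos per chemical.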

Assay [19] can be described thus: CEETOX_H295R_MTT_cell_viability: Viability Assessment in the CeeTox HT-H295R MTT Assay (AID 2283718; active = hit-call score of the fitted dose curve at least 0.9, where 1 is the maximum; inactive = score below 0.9). The method, boiled down:
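Human H295R adrenal cells, prestimulated 48 h with 10 uM forskolin, were exposed 48 h to chemicals in 0.1% DMSO. Viability was measured in the same wells by MTT (0.5 mg/ml, 4 h, 37 C), absorbance 570/650 nm, as percent of controls.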

The nature of assay [20]: Tanguay_ZF_120hpf_ActivityScore_legacy: (Legacy) Oregon State University Tanguay Lab 120 Hour Post-fertilization zebrafish Assay Score for Activity (AID 2283742). Summed up:
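Dechorionated Tropical 5D embryos, one per well from 6 hpf, statically exposed to 120 hpf at 28 °C in 0.64% DMSO. Mortality and malformations scored binary by brightfield microscopy; activity score combines 18 endpoints, fitted positively versus DMSO.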

Take `CCCCC(CC)COC(=O)CC(C(=O)OCC(CC)CCCC)S(=O)(=O)O` (stereo not given): the call in assay [1], in assay [2], in assay [3], in assay [5], in assay [6] and in [7] was inactive. Moreover, the result in [8], in [9] and in [13] was inactive. Besides, the AC50 in assay [4] was 15.8 µM (active); in [10], 7.54 µM (active); in assay [11], 77.9 µM (active); in assay [12] it was 28.7 µM (active).
`O=C(O)CCCCC(=O)O`: the result in assay [1], in assay [2], in [3] and in assay [5] was inactive.
For `CCCCCCC(=O)OCC`, the call in assay [1], in assay [2] and in assay [3] was inactive.
On to `Cc1cccc(C)c1O`, for which the result in assay [1], in assay [2], in [3], in assay [4], in assay [5] and in [14] was inactive.
For the compound `CCCCCCCCCCC`, the compound was called inactive in [1], in [2], in [3], in [15], in assay [16] and in [5]. Moreover, the outcome in assay [17] was inactive.
`Cc1ccc(C)c(C)c1`: the compound was classed as inactive in [1], in assay [2], in assay [3], in assay [15], in assay [16] and in assay [5]. For the same compound, the outcome in assay [17] was inactive.
For the compound `CCOc1ccc2c(c1)C(C)=CC(C)(C)N2`, the compound was classed as inactive in assay [1], in [2], in assay [3], in assay [5], in assay [6] and in assay [7]. In addition, the result in assay [8], in [19] and in [20] was inactive. For the same compound, the AC50 was 48.8 µM (active) in [4], 57.7 µM (active) in [18] and 130 µM (active) in assay [14].
For `Nc1ccc(S(=O)(=O)c2ccc(N)cc2)cc1`, the compound was classed as inactive in assay [1], in assay [2], in assay [3], in assay [4], in assay [5] and in [20].
Consider `O=c1c(O)c(-c2ccc(O)c(O)c2)oc2cc(O)cc(O)c12`, for which the compound was called inactive in assay [1], in [2], in assay [3], in assay [5], in assay [18] and in [6]. Besides, the result in assay [7] and in [9] was inactive. The concentration at half-maximal activity (AC50) in [4] was 27.1 µM (active); in assay [10], 3.88 µM (active); in assay [11], 3.08 µM (active); in assay [12] it was 2.36 µM (active).

As usually defined, the AC50 is the concentration at which the activity in the assay is half-maximal.
